# TTR transcr act = TTR transcription activators in neuroblastoma reporter cells, primary screen, cell-based, luminescence, SH-SY5Y, TTR promoter Gaussia luciferase | activation, % at 16.7 µM | AID 1117267, 2014 | 92,000 tested, 1.3% active | 100% = recombinant luciferase protein wells;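 active = activation above the mean of all tested compounds plus 3 SD, cut at about 9.5% in these data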;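 note: cells exposed to compounds for one day before reading; 0% = median of all test compound wells on the plate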
# TTR inh HuH7 = TTR promoter reporter inhibitors in hepatoma cells, counter-screen for TTR transcription activator project, cell-based, luminescence, HuH7 hepatoma | shares compounds with TTR transcr act | HuH7 TTR promoter-Gaussia luciferase reporter | inhibition, % at 16.7 µM | 1,100 tested, 4% active;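 active = average inhibition above the solvent-only control wells' mean plus 3 SD, cut at about 15% in these data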;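 note: 0% = cells with DMSO only and 100% = cells with inhibitor control FD; inhibitors lower well luminescence so higher value means more inhibition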
# TTR act confirm = TTR transcription activators, retest, confirmation, cell-based, luminescence, SH-SY5Y, triplicate; shares compounds with TTR transcr act; SHSY5Y TTR promoter Gaussia luciferase; 100% = purified Lucia enzyme wells, no cells; activation, % at 16.7 µM; 1,100 tested, under 10 active; AID 1117280, 2014;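 active = mean activation above a set limit taken from the earlier primary screen, cut at about 11% in these data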;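 note: 0% = DMSO-treated cells and 100% = recombinant Lucia luciferase without cells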
# * hit, by the source's call. Many of the other results were omitted from the sample, so hits are more common in it than they were.
SMILES,TTR transcr act,others
Cc1ccc(Cc2c(-c3ccccc3)nc3cc(C)c(Br)c(C)n23)cc1,12*,TTR inh HuH7=-10;TTR act confirm=0
CCOc1c2ccc(C(=O)NCCc3ccc(C)cc3)cc2nn1CC,-3,
Cc1ccc(N/C=C2\CCCCC2=O)nc1,9.9*,TTR inh HuH7=-9;TTR act confirm=0
CC(=O)Nc1ccc(S(=O)(=O)N2CCN=C2SCc2cccnc2)cc1,-1,
Cc1cccc(Oc2nc(-c3ccccc3)cc(C)c2S(C)(=O)=O)c1C,12*,TTR inh HuH7=-9;TTR act confirm=-1
Cc1ccccc1CN1CCCCC(NC(=O)c2ccc(F)cc2F)C1=O (stereo not drawn),-1,
COC(=O)CSc1nc2cc3c(cc2cc1C)OCO3,0,
COCCN(CC(=O)Nc1cccc(C)c1C)C(=O)c1ccc(S(=O)(=O)N2CCOCC2)cc1,9.8*,TTR inh HuH7=-12;TTR act confirm=1
COC(=O)[C@]12C[C@H](CC(=O)NCc3cccc(C(F)(F)F)c3)C(=O)N(Cc3ccc4c(c3)OCO4)C1=C[C@H](C(C)C)O[C@@H]2C1CC1,1,
C[C@H](CO)N1C[C@H](C)[C@H](CN(C)C(=O)Nc2cccc3ccccc23)Oc2ncc(Br)cc2C1=O,-1,
C[C@H]1[C@H](NC(=O)c2ccc(Cl)c(C(F)(F)F)c2)CC[C@@]23CCCN2C(=O)CCC[C@@H]13,-1,
CCCCN(C)S(=O)(=O)c1c(C)[nH]c(=O)[nH]c1=O,0,
CCCc1cc(=O)c2ccc(OCC(C)=O)cc2o1,0,
CCCn1c(N)c(N(CCOC)C(=O)c2cccc(F)c2)c(=O)[nH]c1=O,-1,
O=C(NC(=S)N1CCOCC1)C12CCC3CC(CC(C3)C1)C2,2,
CC1CC(C)CN(S(=O)(=O)c2cccc3nsnc23)C1 (stereo not drawn),-1,
CCN1C(=O)N(c2cccc3ccccc23)C(C)=CC1(C)C,28*,TTR inh HuH7=-6;TTR act confirm=-1
O=C(N=C1SC2CS(=O)(=O)CC2N1Cc1ccccc1)C1CC1 (stereo not drawn),0,
OC(CNCCNc1ncccc1C(F)(F)F)Cn1ccc2ccccc21 (stereo not drawn),-1,
C=CC[C@@H]1NN2C(=O)[C@@H](C)[C@@H]3c4ccccc4C=NN3[C@@H]2c2ccccc21,1,
CC(C)NC(=O)C1(N2C(=O)c3ccccc3C2=O)CCCC1,-1,
O=S(=O)(NCc1cccs1)NCc1ccccc1F,4,
CCN1C(=O)c2cccc3c(S(=O)(=O)N4CCC(C)CC4)ccc1c23,0,
C[C@H]1[C@@H](NC(=O)c2ccc(O)cc2)CC[C@@]23CCCN2C(=O)CCC[C@@H]13,-1,
Cc1ccc(-c2[nH]c(-c3ccc(C(=O)O)cc3)nc2-c2ccccc2)cc1,12*,TTR inh HuH7=2;TTR act confirm=-1
SMILES,TTR transcr act,others
CCOC(=O)[C@]12CCCC=C1N(CCCOC)C(=O)[C@@H]2CC(=O)N1CCN(C(=O)c2ccco2)CC1,-1,
O=C(CCc1ccc(O)cc1)c1c(O)cc(O)cc1O,-3,
O=C1CCCC2=C1C1(CCCC1)N=C(Nc1nc3cc(Br)ccc3o1)N2,0,
CCCn1c(=O)c(C(=O)NCc2ccccc2)c(O)c2ccccc21,-1,
O=C(CN[C@@H](Cc1c[nH]c2ccccc12)C(=O)NCCc1c[nH]c2ccccc12)NC1CCCCC1,-1,
CCN1C(=O)[C@H]2[C@H]3CN=C(SCc4ccc(C)cc4)N3[C@@](Cc3ccccc3)(C(=O)OC)[C@H]2C1=O,24*,TTR inh HuH7=-2;TTR act confirm=3
O=C(COC(=O)c1ccc2ccccc2c1O)Nc1ccccc1,0,
C[C@H]1[C@@H](O)CC[C@@]23CCCN2C(=O)CCC[C@@H]13,1,
Cc1cc(C(=O)N2CCc3ccccc32)n(-c2ccccc2)n1,10*,TTR inh HuH7=21*;TTR act confirm=11*
CCC[C@H]1[C@@H](N(C)Cc2ccccc2)CC[C@@]23CCCN2C(=O)CCC[C@@H]13,1,
Cc1cc(N2CCN(C(=O)c3ccco3)CC2)n2ncc(-c3ccccc3)c2n1,0,
CC(=O)c1cc(-c2cccc(Cl)c2O)c(=O)n2c1CCC2,-1,
Cc1ccc(C(=O)n2ccc3ccc(-c4ccc5ccn(Cc6ccc(C#N)cc6)c5c4)cc32)cc1,0,
COC(=O)CSC1=C(C#N)C(c2ccccc2F)CC(=O)N1 (stereo not drawn),-1,
COc1ccc(-c2nc(C)c(C(C)=O)n2O)cc1,0,
COC(=O)[C@]12C[C@H](CC(=O)N3CCN(C(=O)C4CC4)CC3)C(=O)N(CCc3ccc(OC)c(OC)c3)C1=C[C@H](C(C)C)O[C@@H]2C1CC1,6,
CCCc1nc2c(s1)CCc1onc(-c3ccc(OC)cc3)c1-2,-4,
O=C(NC1CCCCC1)c1ccc(CS(=O)Cc2ccccc2Cl)o1 (stereo not drawn),1,
COC(=O)c1[nH]c2cccc(OC)c2c1NC(=O)CCN1CCN(c2ccccc2F)CC1,-4,
C[C@@H]1CN([C@H](C)CO)C(=O)CCCn2nncc2CO[C@H]1CN(C)C(=O)c1ccccc1,2,
O=C(Nc1nc2ncccn2c1-c1ccc(F)cc1)c1ccc(F)cc1,-1,
Cc1cc(-c2cc(-c3ccc(Cl)cc3)on2)nc(NC2CCCC2)n1,9.8*,TTR inh HuH7=-3;TTR act confirm=1
O=C(Cc1ccccc1)NN1C(=O)C2C3C=CC(C3)C2C1=O (stereo not drawn),2,
O=C(O)c1ccc(COc2ccccc2/C=C2\NC(=O)N(Cc3ccc(F)cc3)C2=O)cc1,9,
COC(=O)[C@]12C[C@H](CC(=O)NCc3cccs3)C(=O)N(Cc3ccccc3)C1=C[C@H](COCc1ccccc1)O[C@@H]2C,-1,
SMILES,TTR transcr act,others
COc1cc(NS(=O)(=O)c2ccc(NC(=O)COc3ccc(C)cc3)cc2)nc(OC)n1,0,
COC(=O)c1cc(COC(=O)CNC(=O)c2cccc(C)c2)oc1C,-1,
CCc1ccc(CCNC(=O)OC2CC3CC2[C@H]2CCCCN2[C@H]3C)cc1 (stereo partly drawn),-1,
COc1ccc(S(=O)(=O)Nc2ccc(NC(C)=O)cc2)cc1,3,
CC(C)(C)c1nnc(NS(=O)(=O)c2cc(Cl)ccc2Cl)s1,2,
CN(C)[C@H]1CCN(c2cccc3c2S(=O)(=O)N2CC[C@@H](C2)O3)C1,1,
O=C(NCCCN1CCOCC1)c1ccc(NS(=O)(=O)c2cccc([N+](=O)[O-])c2)cc1,0,
CCCCCCCCN1C(=O)[C@@H](CC(=O)N2CCN(C(=O)c3ccco3)CC2)C[C@@]2(C(=O)OC)C1=C[C@H](C(C)C)O[C@@H]2C1CC1,-2,
C/C(=N\NC(=O)c1ccccn1)c1ccc(Cl)cc1,-2,
O=C(COC(=O)C1CC(=O)N(c2ccc3c(c2)OCCO3)C1)Nc1ccc2c(c1)CCC2 (stereo not drawn),11*,TTR inh HuH7=-12;TTR act confirm=3
